A short description of test [1]: ATG_E_Box_CIS: Attagene CIS-FACTORIAL HepG2 Assay for human Enhancer Box (E-box) (AID 2282936). Conditions: HepG2 E-box cis-reporter transcription, actives raise or lower the signal. In outline: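 Endogenous transcription factor activity was sensed in human HepG2 liver cells through transfected cis-promoter reporter units. After 24 h of dosing, total RNA was reverse-transcribed and reporter cDNA resolved by capillary electrophoresis.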

Test [2] is described as follows: ATG_M_61_CIS: Attagene CIS-FACTORIAL HepG2 Assay for M61 Transcription Factor (Internal Marker) (AID 2282937). Conditions: HepG2 Attagene CIS-FACTORIAL M61 internal marker reporter; actives raise or lower the signal. The method in brief:
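Using transiently transfected HepG2 liver cells, reporter transcript levels were assessed 24 h post-dosing by RT-PCR and capillary electrophoresis. Changes in either direction were fitted relative to DMSO controls.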

A short description of test [3]: ATG_EGR_CIS: Attagene CIS-FACTORIAL HepG2 Assay for human Early Growth Response 1 (EGR1) (AID 2282938). Conditions: HepG2 Attagene CIS-FACTORIAL EGR reporter mRNA; actives raise or lower the signal. In outline:
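Fluorescent capillary-electrophoresis signal of reporter cDNA fragments serves as read-out. HepG2 cells bear transiently transfected cis-promoter reporter units and are exposed 24 h; gain- or loss-of-signal is fitted against DMSO.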

Test [4] is described as follows: ATG_M_19_CIS: Attagene CIS-FACTORIAL HepG2 Assay for M19 Transcription Factor (Internal Marker) (AID 2282939). The note with it: HepG2 Attagene CIS-FACTORIAL M19 internal marker reporter; actives raise or lower the signal. The method in brief: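 HepG2 cells transiently transfected with cis-regulated multiple reporter transcription units were dosed for 24 h; reporter mRNA was quantified by RT-PCR, 6-FAM primer-extension labelling, HpaI digestion and capillary electrophoresis, with bidirectional fitting against DMSO baseline.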

The nature of test [5]: ATG_ERE_CIS: Attagene CIS-FACTORIAL HepG2 Assay for Estrogen Response Element (ERE) (AID 2282940). Conditions: HepG2 ERE cis-reporter, Attagene RNA transcript; actives raise or lower the signal. In outline: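 HepG2 cells transiently transfected with cis-promoter-driven multiplexed reporter transcription units report endogenous TF activity. After 24 h compound exposure, reporter mRNA is quantified by RT-PCR with capillary electrophoresis fluorescence; bidirectional fitting versus DMSO baseline.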

The nature of test [6]: ATG_Ets_CIS: Attagene CIS-FACTORIAL HepG2 Assay for human Erythroblast Transformation Specific (ETS) (AID 2282941). Conditions: HepG2 ETS cis-reporter transcription; AC50: actives raise or lower the signal unless noted; outcome: actives raise or lower the signal unless noted. The method in brief: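 Cis-regulated reporter mRNA induction in HepG2 (transient transfection), 24 h exposure, RT-PCR plus capillary electrophoresis detection; DMSO serves as negative control and baseline.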

Test [7] addresses Hepatocyte nuclear factor 3-beta (Homo sapiens) (UniProt Q9Y261). Kind of test: ATG_FoxA2_CIS: Attagene CIS-FACTORIAL HepG2 Assay for human Forkhead box A2 (FOXA2) (AID 2282942). Conditions: HepG2 cis-reporter transcription factor activity, 24 h; actives raise or lower the signal. In outline:
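Fluorescence signal of reporter cDNA fragments, separated by capillary electrophoresis, reflects endogenous transcription factor activity in transfected HepG2 after 24 h. Both increases and decreases fitted against DMSO.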

A short description of test [8]: ATG_FoxO_CIS: Attagene CIS-FACTORIAL HepG2 Assay for human Forkhead box O (FoxO) (AID 2282943). The note with it: HepG2 Attagene cis-reporter, FoxO element, mRNA; actives raise or lower the signal. In outline:
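Values reflect reporter mRNA induction or loss in HepG2 cells 24 h post-dosing, fitted bidirectionally with DMSO as negative control and baseline. Detection used RT-PCR and fluorescence capillary electrophoresis.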

Test [9] in a line: ATG_GATA_CIS: Attagene CIS-FACTORIAL HepG2 Assay for human GATA Binding Protein (AID 2282944). Conditions: HepG2 GATA cis-element reporter, Attagene multiplex mRNA; actives raise or lower the signal. The method in brief: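 HepG2 cells transiently transfected with multiplexed cis-element reporter units reflecting endogenous transcription factor activity; reporter mRNA measured after 24 h dosing by RT-PCR, 6-FAM labeling, HpaI digestion and capillary electrophoresis. Bidirectional fitting versus DMSO baseline.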

A short description of test [10]: ATG_GLI_CIS: Attagene CIS-FACTORIAL HepG2 Assay for human Zinc Finger Protein GLI1 (AID 2282945). The note with it: HepG2, Attagene cis-factorial reporter mRNA, GLI element; actives raise or lower the signal. In outline:
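HepG2 cells transiently transfected with cis-promoter multiplexed reporter units report endogenous transcription factor activity. After 24 h chemical exposure, reporter mRNA was quantified by RT-PCR, 6-FAM labelling, HpaI digestion and capillary electrophoresis, with bidirectional fitting against DMSO.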

For test [11], the target named is Bile acid receptor (Homo sapiens) (UniProt Q96RI1). Kind of test: ATG_IR1_CIS: Attagene CIS-FACTORIAL HepG2 Assay for human Nuclear Receptor Subfamily 1 Group H Member 4 (NR1H4), IR1 submotif (AID 2282946). The note with it: IR1 reporter transcription, actives raise or lower the signal. The method in brief: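 Readout: reporter transcript levels by RT-PCR with fluorescent capillary electrophoresis, from HepG2 cells transiently transfected with multiplexed cis-regulated reporters and dosed 24 h. Gain- or loss-of-signal fitted versus DMSO negative control.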

Test [12] is described as follows: ATG_GRE_CIS: Attagene CIS-FACTORIAL HepG2 Assay for human Glucocorticoid Response Elements (GRE) (AID 2282947). Conditions: HepG2 GRE cis-reporter, Attagene multiplex mRNA; AC50: actives raise or lower the signal unless noted; outcome: actives raise or lower the signal unless noted. In outline:
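Cells (HepG2) bearing transfected cis-promoter reporter transcription units were treated with chemical for 24 hours. Reporter mRNA was measured via RT-PCR with capillary electrophoresis, and activity was fitted in both directions relative to DMSO.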

A short description of test [13]: ATG_ISRE_CIS: Attagene CIS-FACTORIAL HepG2 Assay for human Interferon Regulatory Factor 1 (IRF1) binding to an Interferon-Stimulated Response Element (ISRE) (AID 2282948). Conditions: HepG2 ISRE cis-reporter (Attagene), mRNA transcription readout; actives raise or lower the signal. The method in brief:
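Multiplexed mRNA reporter readout in human liver HepG2 cells: cis-element-driven reporters transfected, compound added for 24 h, transcripts amplified, fluorescently labelled and sized by capillary electrophoresis; curve fitting bidirectional against DMSO.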

Test [14] can be described thus: ATG_M_32_CIS: Attagene CIS-FACTORIAL HepG2 Assay for M32 Transcription Factor (Internal Marker) (AID 2282949).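 Note: background control marker of the multiplexed CIS panel rather than a real target.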 Conditions: HepG2 Attagene cis-factorial M32 reporter, mRNA; actives raise or lower the signal. In outline:
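HepG2 transfectants (cis-regulated reporter transcription units) dosed 24 h. Reporter mRNA by RT-PCR plus CE, analysed as gain or loss relative to DMSO.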

Test [15] can be described thus: ATG_M_06_CIS: Attagene CIS-FACTORIAL HepG2 Assay for M06 Transcription Factor (Internal Marker) (AID 2282950). Conditions: HepG2 Attagene CIS-FACTORIAL M06 internal marker reporter; actives raise or lower the signal. The method in brief: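 HepG2 cells transiently transfected with cis-regulated multiple reporter transcription units were exposed to chemical for 24 h; reporter mRNA was quantified by RT-PCR, 6-FAM primer labelling, HpaI digestion and capillary electrophoresis, fitted bidirectionally against DMSO.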

Test [16] concerns the target Hypoxia-inducible factor 1-alpha (Homo sapiens) (UniProt Q16665). Kind of test: ATG_HIF1a_CIS: Attagene CIS-FACTORIAL HepG2 Assay for human Hypoxia Inducible Factor 1 (HIF1A) (AID 2282951). The note with it: HepG2 Attagene cis-factorial HIF1a reporter transcription; actives raise or lower the signal. In outline:
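Endogenous-TF cis reporter readout, human HepG2 cells, 24 h incubation; mRNA detected via RT-PCR and capillary electrophoresis fluorescence; DMSO-normalised bidirectional fitting.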

Test [17] deals with Hepatocyte nuclear factor 6 (Homo sapiens) (UniProt Q9UBC0). Kind of test: ATG_HNF6_CIS: Attagene CIS-FACTORIAL HepG2 Assay for human Hepatocyte Nuclear Factor 6 (HNF6) (AID 2282952). Conditions: HepG2 Attagene cis-factorial HNF6 reporter transcription; actives raise or lower the signal. In outline:
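Readout: fluorescent reporter-transcript fragments resolved by capillary electrophoresis after RT-PCR, reflecting endogenous factor activity in transfected HepG2. Exposure 24 h. Gain or loss of signal fitted bidirectionally against DMSO.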

Test [18] concerns the target Heat shock factor protein 1 (Homo sapiens) (UniProt Q00613). Put plainly: ATG_HSE_CIS: Attagene CIS-FACTORIAL HepG2 Assay for human Heat Shock Transcription Factor 1 (HSE) (AID 2282953). The note with it: HepG2 HSE cis-reporter, Attagene RNA transcription; actives raise or lower the signal. The method in brief: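 HepG2 cells transiently transfected with multiple reporter transcription units under cis-regulatory promoter control, measuring endogenous transcription factor activity. After 24 h chemical exposure, reporter mRNA quantified by RT-PCR, fluorescent labelling, HpaI digestion and capillary electrophoresis; bidirectional fit versus DMSO.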

Test [19] in a line: ATG_MRE_CIS: Attagene CIS-FACTORIAL HepG2 Assay for human Metal Responsive Element (MRE) (AID 2282954). Conditions: HepG2 MRE cis-reporter transcription, Attagene multiplex; actives raise or lower the signal. In outline:
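Cells were transfected with cis-promoter reporter transcription units, then dosed for 24 h. RNA was reverse-transcribed, amplified, fluorescently labelled and resolved by capillary electrophoresis, and activity was fitted in both directions relative to DMSO.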

Test [20] in a line: ATG_PBREM_CIS: Attagene CIS-FACTORIAL HepG2 Assay for human Phenobarbital-responsive Enhancer Module (PBREM) (AID 2282955). Conditions: HepG2 PBREM cis-reporter, Attagene multiplexed transcription; actives raise or lower the signal. In outline:
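Readout: reporter mRNA, fluorescent RT-PCR fragments separated by capillary electrophoresis. System: HepG2 transiently transfected with cis-regulated reporter units. Exposure: 24 h. Analysis: bidirectional, DMSO baseline.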

For orientation: AC50 means the midpoint of the concentration-response curve, whichever way the signal moves.

Where “and” joins values, the source holds several entries; their conditions need not be identical. Equal entries are not always repeated. More than one record can exist for a structure, and the calls need not agree. Calls of active or inactive are those of the source. Rule for the calls: active = hit-call score of the fitted dose curve at least 0.9, where 1 is the maximum; inactive = score below 0.9.

Sequence of Hepatocyte nuclear factor 6 (Homo sapiens) (Q9UBC0 whole entry, looked up, the tested form may be a part): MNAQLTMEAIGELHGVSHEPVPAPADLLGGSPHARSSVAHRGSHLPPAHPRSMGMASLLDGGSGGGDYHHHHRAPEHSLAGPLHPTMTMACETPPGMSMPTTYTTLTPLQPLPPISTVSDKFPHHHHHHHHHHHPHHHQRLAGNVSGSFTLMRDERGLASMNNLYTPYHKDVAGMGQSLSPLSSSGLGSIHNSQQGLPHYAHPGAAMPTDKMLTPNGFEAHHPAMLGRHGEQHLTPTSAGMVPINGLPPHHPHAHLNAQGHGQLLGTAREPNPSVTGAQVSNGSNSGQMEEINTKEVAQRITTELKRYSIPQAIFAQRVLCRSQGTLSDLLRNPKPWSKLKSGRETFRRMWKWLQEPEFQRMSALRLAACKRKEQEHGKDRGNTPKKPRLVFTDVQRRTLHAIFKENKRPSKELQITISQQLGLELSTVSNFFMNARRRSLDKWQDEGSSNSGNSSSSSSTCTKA
Sequence of Heat shock factor protein 1 (Homo sapiens) (Q00613 whole entry, looked up): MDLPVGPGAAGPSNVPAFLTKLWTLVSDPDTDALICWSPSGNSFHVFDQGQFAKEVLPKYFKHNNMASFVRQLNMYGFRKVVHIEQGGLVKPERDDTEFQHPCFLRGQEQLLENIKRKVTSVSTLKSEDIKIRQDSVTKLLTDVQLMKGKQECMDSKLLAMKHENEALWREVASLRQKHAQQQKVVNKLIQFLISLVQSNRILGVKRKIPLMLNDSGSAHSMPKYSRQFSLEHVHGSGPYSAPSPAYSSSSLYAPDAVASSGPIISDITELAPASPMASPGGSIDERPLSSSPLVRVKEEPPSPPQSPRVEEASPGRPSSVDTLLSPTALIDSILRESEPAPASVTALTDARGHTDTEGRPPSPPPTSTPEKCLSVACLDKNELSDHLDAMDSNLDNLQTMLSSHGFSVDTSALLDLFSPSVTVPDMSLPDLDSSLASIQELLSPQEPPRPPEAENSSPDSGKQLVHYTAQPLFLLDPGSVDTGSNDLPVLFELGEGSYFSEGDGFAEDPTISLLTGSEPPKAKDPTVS
Sequence of Bile acid receptor (Homo sapiens) (Q96RI1 whole entry, looked up): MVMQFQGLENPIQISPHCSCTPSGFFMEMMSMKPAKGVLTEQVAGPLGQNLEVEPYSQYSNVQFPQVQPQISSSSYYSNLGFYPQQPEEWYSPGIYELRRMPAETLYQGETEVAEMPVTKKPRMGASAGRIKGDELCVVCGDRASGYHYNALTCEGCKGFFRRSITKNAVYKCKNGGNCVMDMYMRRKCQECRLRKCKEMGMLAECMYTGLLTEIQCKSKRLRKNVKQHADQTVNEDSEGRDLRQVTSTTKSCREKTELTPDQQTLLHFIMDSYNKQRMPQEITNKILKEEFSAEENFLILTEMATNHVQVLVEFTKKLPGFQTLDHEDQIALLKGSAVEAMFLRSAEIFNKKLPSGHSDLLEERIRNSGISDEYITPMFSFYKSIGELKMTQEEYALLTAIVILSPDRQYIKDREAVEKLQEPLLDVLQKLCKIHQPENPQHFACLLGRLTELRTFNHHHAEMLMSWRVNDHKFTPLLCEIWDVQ
Sequence of Hypoxia-inducible factor 1-alpha (Homo sapiens) (Q16665 whole entry, looked up): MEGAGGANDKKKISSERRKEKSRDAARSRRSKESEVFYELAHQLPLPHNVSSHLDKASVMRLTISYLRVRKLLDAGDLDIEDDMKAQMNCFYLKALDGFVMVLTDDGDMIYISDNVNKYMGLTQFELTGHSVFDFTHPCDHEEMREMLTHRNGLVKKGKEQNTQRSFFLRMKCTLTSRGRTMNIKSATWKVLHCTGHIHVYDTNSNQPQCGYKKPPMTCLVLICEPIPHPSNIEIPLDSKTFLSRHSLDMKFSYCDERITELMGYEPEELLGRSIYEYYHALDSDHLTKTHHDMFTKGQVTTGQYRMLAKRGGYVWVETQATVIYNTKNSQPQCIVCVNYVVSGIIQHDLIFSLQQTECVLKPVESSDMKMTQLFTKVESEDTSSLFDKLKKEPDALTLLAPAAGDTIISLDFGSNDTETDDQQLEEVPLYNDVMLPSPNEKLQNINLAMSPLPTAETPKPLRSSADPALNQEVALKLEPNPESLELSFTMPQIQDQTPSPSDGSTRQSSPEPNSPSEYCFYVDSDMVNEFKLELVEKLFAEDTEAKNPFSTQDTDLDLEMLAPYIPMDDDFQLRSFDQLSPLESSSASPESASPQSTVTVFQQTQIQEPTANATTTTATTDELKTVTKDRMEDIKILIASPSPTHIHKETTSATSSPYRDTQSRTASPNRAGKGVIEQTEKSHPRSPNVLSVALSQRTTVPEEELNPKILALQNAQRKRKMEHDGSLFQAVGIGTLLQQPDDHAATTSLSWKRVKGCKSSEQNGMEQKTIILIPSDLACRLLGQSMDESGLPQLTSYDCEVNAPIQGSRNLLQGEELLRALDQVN
Sequence of Hepatocyte nuclear factor 3-beta (Homo sapiens) (Q9Y261 whole entry, looked up, the tested form may be a part): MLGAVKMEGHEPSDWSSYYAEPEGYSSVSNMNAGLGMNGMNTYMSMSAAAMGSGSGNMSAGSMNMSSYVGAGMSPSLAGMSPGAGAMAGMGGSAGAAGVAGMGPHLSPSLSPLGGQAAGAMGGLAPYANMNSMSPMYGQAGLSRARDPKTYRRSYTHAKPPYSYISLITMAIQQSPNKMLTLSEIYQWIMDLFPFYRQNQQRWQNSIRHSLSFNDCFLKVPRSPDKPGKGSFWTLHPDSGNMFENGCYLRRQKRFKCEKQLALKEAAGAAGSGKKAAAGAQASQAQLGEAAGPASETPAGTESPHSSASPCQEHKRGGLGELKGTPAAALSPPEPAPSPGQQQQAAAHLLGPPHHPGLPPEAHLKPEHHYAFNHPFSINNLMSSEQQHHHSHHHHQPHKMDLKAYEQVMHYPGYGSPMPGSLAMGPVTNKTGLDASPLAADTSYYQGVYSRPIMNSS

Regarding `O=C1c2ccc(O)c(O)c2C(=O)c2c(O)ccc(O)c21`, the AC50 in [1] is 6.45 µM (active); in test [5], 13.6 µM (active); in [16], 12.6 µM (active). The call in test [2], in test [3], in test [4], in test [6], in test [7] and in test [8] was inactive. Also, the call in test [9], in test [10], in test [11], in test [12], in test [13] and in [14] was inactive. Besides, the compound was called inactive in test [15], in test [17], in test [18], in test [19] and in test [20].

For `CCN(CC)CC`, the outcome in test [1], in test [2], in [3], in test [4], in test [5] and in test [6] was inactive. Besides, the compound was classed as inactive in test [7], in test [8], in test [9], in test [10], in [11] and in test [12]. For the same compound, the compound was classed as inactive in test [13], in test [14], in test [15], in test [16], in test [17] and in [18]. Also, the outcome in test [19] and in [20] was inactive.

For `OCCN1CN(CCO)CN(CCO)C1`, the result in test [1], in test [2], in [4], in [5], in [6] and in [7] was inactive. Besides, the compound was classed as inactive in test [8], in test [9], in test [11], in test [12], in test [14] and in test [15]. For the same compound, the compound was classed as inactive in test [16], in [17] and in test [20]. In addition, the AC50 in [3] was 173 µM (active); in test [10] it was 162 µM (active); in test [13], 159 µM (active); in test [18] it was 178 µM (active); in [19], 165 µM (active).

Turning to `CCCCCCC(C)(C)C(=O)O`, the result in [1], in test [2], in test [4], in test [6], in [7] and in test [8] was inactive. Moreover, the outcome in [9], in test [10], in test [11], in test [12], in test [13] and in test [14] was inactive. The result in test [15], in test [17], in test [19] and in [20] was inactive. Also, the AC50 in test [3] is 130 µM (active); in test [5] it was 27.6 µM (active); in test [16], 188 µM (active); in test [18], 187 µM (active).

As to `O=C(c1cc(O)c(O)c(O)c1)c1ccc(O)c(O)c1O`, the result in [1], in test [2], in test [3], in test [4], in [5] and in test [6] was inactive. Moreover, the call in [7], in test [8], in [9], in [10], in test [11] and in test [12] was inactive. The result in test [13], in test [14], in [15], in test [17], in test [18] and in test [19] was inactive. Also, the result in test [20] was inactive. The AC50 in test [16] is 53.5 µM (active).

Consider `O=C(O)C(F)(F)OC(F)(F)C(F)(F)OC(F)(F)C(F)(F)OC(F)(F)C(F)(F)C(F)(F)C(F)(F)F`, for which the concentration at half-maximal activity (AC50) was 89.1 µM (active) in test [1]; 19.6 µM (active) and 25.7 µM (active) in test [3]; 76.5 µM (active) in [9]; 24.6 µM (active) and 26 µM (active) in test [13]; 28.2 µM (active) in test [16]; 70.1 µM (active) in test [17]. The AC50 in test [18] is 23.7 µM (active); in test [19] it was 31.4 µM (active) and 28.9 µM (active). Moreover, the result in [1], in test [2], in test [4], in test [5], in [6] and in [7] was inactive. The outcome in test [8], in test [9], in test [10], in [11], in [12] and in test [14] was inactive. Moreover, the compound was classed as inactive in [15], in test [16], in test [17], in test [18] and in test [20].
